Compound activity as filed in PubChem BioAssay.
This is a sample that favours compounds with a hit; in the whole collection about 2.4% have one here.
Peg3 imprint – induces erasure of genomic imprints in mouse ES cells | mouse ES Peg3-LacZ reporter, beta-gal luminescence, 40 h | Potency, µM (doses to about 60.7 µM), for inactives: at the highest dose activity change, positive = activation, hits mostly activators | 0.02% of 110,000 active | AID 1948
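Readout: BetaGlo luminescence (5 min, room temp) for LacZ from the normally silent maternal Peg3 allele in female Peg3LacZ-Neo ES cells. Cells 300/well, 40 h, 37C, 5% CO2. Data normalized per plate to negative controls.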
IkB signaling – IkB pathway inhibition in ABC-DLBCL cells. ABC-DLBCL IkBa-CBG/CBR dual luciferase ratio, 4 h; response scale: scaled: untreated 0%, proteasome inhibitor 100%. AID 445. Potency, µM (series often up to 57.1 µM), inactives show top-dose IkBa stabilization activation. 0.04% of 110,000 active; active = well fitted curve in the direction sought with a large enough effect in the signal ratio, not every such curve was filed as active; inconclusive = small, poorly fitted or top-dose-only effect, or a change in a side signal; the % refers to the signal ratio;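 also: the direction sought is a rising ratio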
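In this assay, an IκBα–CBG68 fusion accumulates when IKK-driven degradation is blocked; native CBR normalizes for cell number. OCI-Ly3 cells were treated 4 h with compound and doxycycline, then green and red light read after Chroma-Glo addition.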
p53ts 39C tox – p53ts cell cytotoxicity, nonpermissive temperature; H1299-p53A138V viability at 39C, ATP luminescence, 24 h; Potency, µM (titrated, usually from 46.1 µM), for the others: top-dose activity change, negative = cell killing, actives largely listed as cytotoxic; 1.5% of 130,000 active; AID 902; also: % is scaled to controls: 0 for no effect and ±100 for the full control effect; nearly all actives have a fitted effect of over 55% in size
Luciferase inh – firefly luciferase inhibition | P08659 | purified firefly luciferase, luminescence, 8 min | Potency, µM (titrated, usually from 57.1 µM), without a hit: at the top dose activity change, negative = inhibition, most hits filed as inhibitors | 2.2% of 72,000 active; also: % is scaled to controls: 0 for no effect and ±100 for the full control effect; nearly all actives have a fitted effect of over 40% in size
Target sequence (P08659 whole entry, looked up): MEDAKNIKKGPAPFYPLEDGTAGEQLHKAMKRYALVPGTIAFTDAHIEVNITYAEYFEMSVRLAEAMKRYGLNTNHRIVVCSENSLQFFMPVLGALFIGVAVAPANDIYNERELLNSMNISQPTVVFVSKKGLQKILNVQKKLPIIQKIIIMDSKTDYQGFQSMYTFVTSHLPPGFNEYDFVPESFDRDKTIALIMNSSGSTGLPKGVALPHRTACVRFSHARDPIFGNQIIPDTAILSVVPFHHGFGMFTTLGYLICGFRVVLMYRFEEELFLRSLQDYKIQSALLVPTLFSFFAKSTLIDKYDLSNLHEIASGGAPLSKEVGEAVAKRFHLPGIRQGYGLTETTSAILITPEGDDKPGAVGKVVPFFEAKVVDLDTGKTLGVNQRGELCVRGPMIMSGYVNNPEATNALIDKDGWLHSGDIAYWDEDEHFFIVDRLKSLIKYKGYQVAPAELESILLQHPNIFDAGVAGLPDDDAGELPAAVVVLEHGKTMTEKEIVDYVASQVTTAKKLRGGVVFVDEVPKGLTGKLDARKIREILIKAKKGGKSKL
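Here, luciferase activity is measured as luminescence following an 8 min room-temperature reaction at 10 uM ATP, pH 7.2. Every library sample is titrated.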
p53ts 32C tox – cytotoxicity in p53ts cells at permissive temperature; H1299-p53A138V at 32C, ATP luminescence viability, 24 h; Potency, µM (doses to about 46.1 µM), inactives show top-dose activity change, negative = cytotoxicity, actives largely listed as cytotoxic; 0.93% of 130,000 active; AID 924;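 also: 0% = DMSO and -100% = full killing by reference compound; nearly all actives have a fitted effect of over 55% in size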
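Viability by ATPlite luminescence after 24 h compound treatment (up to 46 uM) at the permissive 32C. Cells are H1299 carrying p53 A138V. Scale runs from DMSO basal to 100 uM tamoxifen as full kill; AC50 from Hill fits.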
* marks the source's active call; other numbers are inactive results; ? = inconclusive; / = not tested or not shown; ! = not confirmed by another sample; [ ] = another dose, or the depositor's remark. Unless noted, calls follow the shape of the dose curve; as a rule, active = well fitted curve in the direction sought with a large enough effect; inconclusive = small, poorly fitted or top-dose-only effect, or another doubt; inactive = no such curve, though single readings can be large; an effect the other way counts as inactive or inconclusive. Potency is read from the fitted curve at half-maximal effect.

SMILES	Peg3 imprint	IkB signaling	p53ts 39C tox	Luciferase inh	p53ts 32C tox
Cc1ccc(Cn2c(=O)c3cccnc3n(CC(=O)Nc3cc(Cl)ccc3C)c2=O)cc1	-3.9%[10.9 µM]	0.3%	-7.6%	/	3.7%
c1csc(CNc2ccnc(-c3ccc4c(c3)OCO4)n2)c1	-14.3%	2.3%[11.4 µM]	10µM*	?	12.6µM*
COc1cc(CN(C(=O)COc2ccccc2)c2ccccn2)cc(OC)c1OC	-13.4%[10.9 µM]	-1.3%	20.4%	/	-2.3%
CCc1ccccc1Nc1nc2ccccc2c2nncn12	-2.5%[10.9 µM]	?	-4.6%	/	0.2%
Cc1nn2c(=O)cc(COC(=O)c3cccc(NC(=O)c4ccc(C(C)(C)C)cc4)c3)nc2s1	-12.3%[10.9 µM]	?	2.51µM*	/	2.51µM*
Oc1oc(-c2ccco2)nc1C=Nc1ccccc1	14.2%	?	-4.3%	15.8µM*	-0.3%
CCOc1ccc(-c2ccc(CO)o2)cc1N	-23.0%[10.9 µM]	4.2%	?	/	15.8µM*
Cc1ccc2c(c1)N(CC(=O)NCC1COc3ccccc3O1)C(=O)CO2 (stereo not given)	-3.8%	1.2%	-1.9%	-0.3%	-2.9%
Nc1nc(N)c2nn(-c3ccc(C(=O)O)cc3)nc2n1	-6.0%[10.9 µM]	0.9%[11.4 µM]	0.9%[9.22 µM]	2.5%[11.4 µM]	-5.2%[9.22 µM]
CC(C)C(=O)Nc1sc2c(c1C#N)CCCCC2	/	/	-7.7%	/	-22.5%
COc1ccccc1C(=O)Nc1ccc(S(=O)(=O)Nc2ncccn2)cc1	-4.6%[10.9 µM]	-6.8%	26.1%	/	-1.4%
O=C(Nc1ccc2c(c1)OCCO2)NC12CC3CC(CC(C3)C1)C2	-11.0%	-0.1%	-28.7%	12.6µM*	?
O=C(Nc1cccc(-c2nc3ccccc3[nH]2)c1)c1cccc(NC(=O)c2ccco2)c1	-46.9%	?	?	-21.7%	8.7%
CC(=O)c1cccc(NC(=O)c2cc(-c3ccc(C)cc3)on2)c1	0.8%	-0.7%	-27.6%	-4.3%	?
Cc1ccc2nc3ccc(N4CCN(C)CC4)nn3c(=O)c2c1	-15.0%	-2.8%	?	7.94µM*	3.98µM*
CC1=C(C(=O)OC2CCCCCC2)C(c2cccc(Cl)c2)CC(=O)N1 (stereo not given)	-13.3%[10.9 µM]	?	20µM*	/	-19.3%
Cc1cc(-c2nnco2)c(C)n1-c1ccccc1	-13.6%	0.4%	?	12.6µM*	-28.0%
CCCN(CCC)CCCNC(=O)c1sc2nc3n(c(=O)c2c1C)CCC3	-7.5%[10.9 µM]	0.2%	-1.2%	/	0.0%
Nc1ncnc2nc[nH]c12.Nc1ncnc2nc[nH]c12.[Cl][Pt]([Cl])([Cl])[Cl]	/	1.2%[11.4 µM]	/	-4.4%[11.4 µM]	/
CNC(=O)c1ccc(NC(=O)c2nsc3ccccc23)cc1	-69.7%[10.9 µM]	?	7.94µM*	/	7.94µM*
O=C(CCS(=O)(=O)c1nc(-c2cccs2)cc(C(F)(F)F)n1)Nc1cccc(O)c1	7.1%[10.9 µM]	0.4%	12.6µM*	/	?
Cc1ccc2cc(/C=N/Nc3nc4ccccc4[nH]3)c(Cl)nc2c1	/	/	3.55µM*	/	/
CC(=O)Oc1c(S(=O)(=O)c2ccc(C)cc2)c(C)nn1C(C)(C)C	-14.1%	?	5.3%	1.7%	-5.2%
c1ccc(-c2onc3cc4c(cc23)OCCO4)cc1	-76.0%	?	?	12.6µM*	?
CCOc1ccc(NC(=O)c2ccccc2O)cc1	-67.0%	?	7.94µM*	1.26µM*	7.94µM*
SMILES	Peg3 imprint	IkB signaling	p53ts 39C tox	Luciferase inh	p53ts 32C tox
O=C(Nc1cccc2nsnc12)c1cccs1	-63.5%	?	-27.1%	15.8µM*!	-23.9%
N#Cc1c(NC(=O)c2nc3ncccn3n2)sc2c1CCCCC2	-11.8%	0.9%	12.6µM*	-0.4%	12.6µM*
CCOc1ccc(NC(=O)c2nccnc2CO)cc1	-88.5%	?	10µM*	15.8µM*	12.6µM*
O=C(Nc1ccc2c(c1)OCCO2)c1c(F)c(F)c(F)c(F)c1F	14.7%	?	1.1%	1.3%	-8.0%
CC(C)Cn1nc(NS(=O)(=O)c2ccccc2)c2cc3ccccc3nc21	-61.5%	-3.4%	?	6.31µM*	?
O[Si@](CCCN1CCCCC1)(c1ccc(F)cc1)C1CCCCC1	/	-3.4%	?	3.4%	-20.8%
Nc1cccc(-c2nc3ccc(N)cc3s2)c1	-90.4%	?	3.16µM*	1µM*	3.16µM*
c1ccc(N2CCN(c3nc4cc5c(cc4s3)OCCO5)CC2)cc1	0.2%	-1.9%	-17.3%	-20.2%	-22.8%
OC[C@@H](O)CNc1ncnc2ccccc12	-8.1%[10.9 µM]	-0.6%[11.4 µM]	0.4%[9.22 µM]	1.2%[11.4 µM]	-0.7%[9.22 µM]
O=C(NCCO)c1ccc2[nH]c3c(c2c1)CCCC3	-8.4%	-0.2%	-26.9%	15.8µM*	?
Cc1cccc(N2CCN(C(=O)c3cc4ccc5cccnc5c4[nH]3)CC2C)c1 (stereo not given)	14.1%[10.9 µM]	-5.8%	?	/	-4.5%
CC1=CC(=O)C2=C(C)CC[C@@H]3[C@H](OC(=O)[C@H]3C)[C@H]12	/	0.8%[11.4 µM]	/	2.8%[11.4 µM]	/
O=C(Nc1cccc2ncccc12)c1cc2ccccc2o1	-13.8%	?	0.0%	-14.9%	-5.4%
COc1ccc(NC(=O)c2c(NCc3ccc(C)o3)sc3c2CCC(C)C3)cc1 (stereo not given)	-9.2%[10.9 µM]	-2.0%	63.8%	/	11.5%
Cc1cc(C(=O)Nc2sc3c(c2C#N)CCCCC3)cs1	-48.1%	2.3%	-27.1%	15.8µM*	?
CCOc1ccccc1NC(=O)CSc1nc2cc(OC)c(OC)cc2c2nc(CCn3c(C)nc4ccccc43)nn12	-10.3%[10.9 µM]	-3.7%	5.01µM*	/	?
Cc1ccc(CNC(=O)C(C)n2nc(C)c3sc4ccccc4c3c2=O)cc1 (stereo not given)	-27.3%[10.9 µM]	?	?	/	?
COC(=O)c1cc(-c2ccc(OC)c(OC)c2)n[nH]1	-27.4%	0.1%	-20.2%	-6.8%	-7.8%
CCSc1nc2sc3c(c2c(=O)n1-c1ccc(C)c(Cl)c1)CCN(C(C)=O)C3	16.2%[10.9 µM]	0.8%	6.7%	/	2.2%
COc1ccc(-c2c(O)c3c(OC)c4c(cc3oc2=O)OC(C)(C)C=C4)cc1	0.9%	/	6.31µM*	/	7.94µM*
Cc1ccc(Nc2nc(N)nc(CSc3nncn3C)n2)cc1	/	/	12.6µM*	/	?
CC1(c2ccc3noc(-c4ccc(Cl)cc4)c3c2)OCCO1	10.4%	0.5%	3.2%	-1.8%	8.2%
O=C(O)c1cc(-c2cccs2)nc2cc3c(cc12)OCCO3	-13.2%	3.0%	10µM*	15.8µM*	?
COc1ccccc1NC(=O)c1oc2ccc(C)cc2c1C	-2.9%	?	?	15.8µM*	?
